# According to PubChem BioAssay (NCI):
# About 83,000 compounds went through this panel and 20% of them were active in at least one assay; those are over-represented in the sample as a whole.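 Interpretation: 100, growth as untreated; towards 0, rising growth inhibition; 0, no net growth; 0 to -100, cell death. Compounds scoring below 10 were considered active.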 A number with no mark means an inactive call. Activity calls are given as the source filed them.
# What was measured:
# Assay in all cases: NCI-60 one-dose screen, 48 h (100 = growth as untreated, 0 = no growth, -100 = all killed)
# Conditions in all cases: 10 µM unless noted
# HCT-15 colon = test system: HCT-15 colon
# HT29 colon = test system: HT29 colon
# SNB-75 CNS = test system: SNB-75 CNS
# SNB-19 CNS = test system: SNB-19 CNS
# U251 CNS = test system: U251 CNS
# PC-3 prostate = test system: PC-3 prostate
# SK-MEL-5 melanoma = test system: SK-MEL-5 melanoma
# UACC-62 melanoma = test system: UACC-62 melanoma
# LOX IMVI melanoma = test system: LOX IMVI melanoma
# SK-MEL-28 melanoma = test system: SK-MEL-28 melanoma
Compound,growth (HCT-15 colon),growth (HT29 colon),growth (SNB-75 CNS),growth (SNB-19 CNS),growth (U251 CNS),growth (PC-3 prostate),growth (SK-MEL-5 melanoma),growth (UACC-62 melanoma),growth (LOX IMVI melanoma),growth (SK-MEL-28 melanoma)
COC(=O)CC[C@@H]1O[C@@H](c2cccc(C(F)(F)F)c2)[C@@H](O)[C@H]1O,101%,97.8%,92.5%,107%,102%,97.8%,98%,104%,97.4%,105%
Cc1c2cnccc2c(C)c2c1c1cc(C#N)ccc1n2C,-20.6% (active),-18.9% (active),-35.8% (active),-1.41% (active),-10.5% (active),-17.2% (active),-98.7% (active),-52.6% (active),-35.6% (active),-39.7% (active)
COc1ccc(OC)c(Nc2nnc(-c3ccc(O)c(OC)c3)o2)c1,46.5%,99%,15.2%,70%,65.1%,74.8%,71.6%,96.7%,43.3%,108%
Nc1cnc(C(=O)NNc2nc3cc(F)ccc3n3cccc23)cn1,24.8%,35%,87.2%,36.1%,36.7%,47.2%,34.5%,22.7%,22%,40%
CCOCCNC1=C(Cl)C(=O)c2ccccc2C1=O,–,107%,57.9%,111%,100%,92.6%,67.2%,101%,70.6%,117%
CCOC(=O)c1c(C(=O)c2cn(C)c3ccc(Br)cc23)c(-c2cn(C)c3ccc(Br)cc23)n(NC(=O)OC(C)(C)C)c1C,–,90.5% [100 µM],-27.3% [100 µM] (active),50.8% [100 µM],60.7% [100 µM],61.8% [100 µM],90.6% [100 µM],65.7% [100 µM],78% [100 µM],107% [100 µM]
COc1cc(C2CC(c3ccc(Nc4nc(Nc5ccc(Cl)cc5)nc(Nc5ccc(Cl)cc5)n4)cc3)=NN2C(C)=O)cc(OC)c1OC (stereo not given),–,97.2%,106%,102%,93.6%,89.9%,81.3%,90.1%,105%,119%
CCCCCCCCCCCCCCCCOCCCOP(=O)(O)C1CCCN(O)C1=O (stereo not given),–,23.1%,22.8%,22%,18.7%,13.5%,-65.8% (active),-13% (active),0.67% (active),38.3%
COc1ccc(-c2cc(-c3cc(OC)c(OC)c(OC)c3)c(C#N)c(=O)n2CCCCC(=O)NO)cc1,–,77.9%,25.5%,77.5%,61.3%,61%,57.7%,60.7%,9.19% (active),76.8%
CC(C)c1ccc(-n2c(=S)[nH]c3sc4cc(O)ccc4c3c2=O)cc1,–,113%,85.9%,90.4%,103%,100%,98.6%,93.6%,96.9%,103%
CCOC(=O)c1c(NC(=O)c2cccc(C(F)(F)F)c2)sc2c(CN(C)C)c(O)ccc12,–,13.5%,83%,88.4%,16.5%,60.3%,93.6%,102%,16.5%,17%
Cn1cc(-c2csc(-c3c[nH]c4ccc(Br)cc34)n2)c2ccnc(Cl)c21,–,20.8%,85.2%,81.7%,33.4%,50.2%,71.7%,68.8%,26.2%,71.7%
COc1cc2nc3cc([N+](=O)[O-])ccc3c(NCCNCC(C)O)c2cc1OC (stereo not given),–,2.64% (active),-59.9% (active),-10.4% (active),-25.3% (active),-38.6% (active),-82.4% (active),-56.8% (active),-35.7% (active),-20% (active)
CCOC(=O)NC(C)C,–,107%,96.8%,99.3%,106%,82%,103%,105%,102%,119%
COc1ccc(C/C(C)=C(\c2ccc(Cl)cc2)c2ccc(OCCN3CCCCC3)cc2)cc1,–,81.2%,89.3%,93.5%,92.1%,94.6%,107%,83.8%,104%,101%
Oc1c(Br)cc(Br)c2ccc(Cn3cc(-c4ccccc4C(F)(F)F)nn3)nc12,–,107%,80.8%,94.3%,106%,104%,103%,95.5%,77.2%,96.9%
COC(=O)[C@]1(C)CCC[C@]2(C)[C@H]3C[C@H]4C(C(C)C)=C[C@]3(CC[C@H]21)[C@@H]1C(=O)CC[C@H](OCCC#N)[C@@H]14,–,69.6%,87.6%,89.6%,77.6%,34.5%,79.4%,69.3%,90.3%,101%
Fc1cccc(Oc2ccc(Nc3ncnc4ccc(OCCCN5CCOCC5)cc34)cc2Cl)c1,–,18.2%,77.2%,63.3%,47.4%,63.8%,32.3%,71.6%,21.6%,68.4%
Cc1ccc(NC(=O)c2sc3nc(C)c(Br)c(C)c3c2N)cc1,–,87.4%,20.9%,66.3%,50.8%,53.7%,73.1%,67.2%,62.1%,75.4%
C=CC(=O)N1CCN(c2cccc(Oc3nccc(Nc4nnc(-c5ccc(Br)cc5)s4)n3)c2)CC1,–,53.1%,69.3%,57.3%,56.8%,61.1%,42.7%,37%,59%,67.1%
CN1CCN(C(=O)c2ccc(NC(=O)c3cc4c(nn3)NCCN4Cc3cc(Cl)ccc3Cl)cc2)CC1,–,63.2%,79.4%,92.2%,65.6%,71.1%,75.2%,92.5%,59.4%,89%
Cc1[nH]c(C(=O)Nc2ccccc2OC2CCNCC2)c(Cl)c1Cl,–,-7.94% (active),-28.9% (active),33.4%,-4.3% (active),43.1%,-40.6% (active),-79.9% (active),-88.3% (active),18.9%

Compound,growth (HCT-15 colon),growth (HT29 colon),growth (SNB-75 CNS),growth (SNB-19 CNS),growth (U251 CNS),growth (PC-3 prostate),growth (SK-MEL-5 melanoma),growth (UACC-62 melanoma),growth (LOX IMVI melanoma),growth (SK-MEL-28 melanoma)
O=C1c2ccc3c4c5ccc(c24)C(=O)N1CCCOCCCCOCCCNCc1ccc(cc1)CNCCCOCCCCOCCCN(C3=O)C5=O,–,-18.7% (active),98.1%,-2.17% (active),-78.3% (active),6.2% (active),-99.9% (active),-90.3% (active),-87.8% (active),-24.1% (active)
CN(c1cc2ncc(=O)[nH]c2cc1NC(N)=NCc1ccc(Cl)cc1)C1CCCCC1,–,22.7%,58.2%,63.5%,-4.07% (active),64.3%,71.5%,72.3%,-45.6% (active),52.8%
CCOC(=O)[C@@H]1CSC(CC)=C(C(=O)O)N1,–,111%,115%,100%,94.6%,-9.62% (active),103%,94.4%,104%,101%
C#CCOC(=O)/C=C/c1cn(-c2ccccc2)nc1-c1ccc(OC)cc1,–,83.2%,66.6%,99.5%,83.1%,83.4%,92%,85.4%,83.6%,115%
CCCCCOC(=O)c1c(C)[nH]c(/C=C2\N=C(c3ccc[nH]3)C=C2OC)c1C,–,-28% (active),-28.1% (active),21.2%,-24.1% (active),12.3%,-100% (active),-70.9% (active),-99.7% (active),-45.8% (active)
CN(C)S(=O)(=O)c1cccc(C(=O)Nc2nc(-c3ccc(F)c(F)c3)cs2)c1,–,74.3%,75.5%,92%,55.1%,39.1%,2.37% (active),45.9%,71.9%,102%
O=S(=O)(Nc1cc(F)cc(Cl)c1)c1ccc(-c2cnc(C3CC3)o2)cc1,–,4.89% (active),-22.1% (active),30.4%,33.6%,32%,19.9%,35.1%,39.3%,71.3%
COc1c(B(O)O)cccc1-c1cc(C)c2c(ccc3[nH]ncc32)n1,–,88.2%,-29.9% (active),91.1%,87.8%,84.3%,88.9%,98.8%,56.9%,116%
O=C(Nc1ccccc1)Nc1ncnc2c1ncn2-c1ccc(Cl)cc1,–,80.4%,44.3%,97.1%,77.6%,104%,94.9%,89.3%,91.9%,95.5%
COc1ccccc1N1CCCCC1,–,101%,99.4%,95.2%,108%,98.8%,108%,96.3%,100%,102%
COc1ccc(C2CC(c3ccc(Nc4nc(Nc5ccccc5)nc(Nc5ccccc5)n4)cc3)=NN2C(C)=O)cc1 (stereo not given),–,101%,89.8%,88.7%,88.1%,86.4%,83.5%,94.3%,103%,109%
NC(=O)CSc1oc(-c2ccccc2)nc1S(=O)(=O)c1ccc(Br)cc1,–,50.2%,9.67% (active),83%,54.6%,77.9%,55.7%,49.5%,94.3%,87.7%
O=C1C(=O)N(Cc2ccc(-c3ccccc3)cc2)c2ccc(OC(F)(F)F)cc21,–,9.07% (active),39.3%,43.2%,20.9%,17.4%,92.2%,62.3%,20.1%,82.7%
COc1cc(/C=C2/C=C(c3ccccc3)N(CCc3ccc(S(N)(=O)=O)cc3)C2=O)cc(OC)c1OC,–,94.7%,71.9%,101%,87%,44.2%,90.7%,89.6%,101%,119%
COC(=O)c1c2c(c(C)[n+]([O-])c1C)C(=O)C(NCc1cccc(OC)c1)=CC2=O,–,11.4%,132%,19.2%,-1.83% (active),6.62% (active),-54.8% (active),-13.3% (active),22%,86.6%
O=C(Nc1cccc(-c2ccc(N3CCOCC3)nn2)c1)Nc1cccc(C(F)(F)F)c1,–,91.2%,111%,86.6%,71.2%,31.4%,41.9%,43.2%,70.2%,88.7%
CC(C)COc1nc2c(c(=O)n(C)c(=O)n2C)n1C,–,99.8%,82.4%,99.9%,101%,102%,86.7%,93.8%,105%,106%
CNC(=O)c1ccccc1Oc1nc(Nc2cc(OC)c(OC)c(OC)c2)ncc1Br,–,45.1%,53.1%,94.9%,57.6%,61.4%,80%,50.7%,21.8%,80.5%
CCn1cc(C(=O)NNC(=S)Nc2ccc(C)cc2)c(=O)c2ccc(C)nc21,–,97.5%,97.3%,102%,93.9%,90.2%,101%,91.3%,95.1%,105%
O=S(=O)(NCCCNc1nccc(-c2c(-c3ccc(F)c(O)c3)nc3sccn23)n1)c1ccccc1,–,51%,105%,104%,90.2%,61.5%,51.1%,5.45% (active),18%,24.1%
CC(=O)O[C@@H]1C[C@]2(C(C)C)O[C@@]1(C)[C@@H]1CCC(C)=C1[C@@H]2OC(=O)/C=C/c1ccccc1,–,74.8%,89.1%,102%,91.2%,56.5%,90.7%,83.6%,83.3%,97.3%
Cc1ccc2c(Cn3cc(CSc4nc5ccccc5o4)nn3)cc(=O)oc2c1,–,108%,105%,105%,113%,104%,98.8%,104%,96.9%,110%
